This is a sample that favours compounds with a hit; in the whole collection about 6.8% have one here.
PINK1 expr mod: PINK1 expression modulation; PINK1 immunofluorescence, high-content cytometry, 24 h; Potency, µM (doses to about 76.6 µM), usual class: activators; actives 0.2% (n = 410,000); active = well fitted activation curve with a large enough effect; inconclusive = small, poorly fitted or top-dose-only effect; cell line not stated here; also: nearly all actives have a fitted effect of over 65% in size
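PINK1 protein, normally rapidly degraded, was detected by immunofluorescence after 24 hour compound treatment of a stable cell line. Titration data (5 concentrations) came from laser-scanning cytometry, with CCCP-treated wells as controls.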
KB-3-1 tox: kills parental KB-3-1 adenocarcinoma cells | KB-3-1 viability, CellTiter-Glo ATP luminescence, 72 h | Potency, µM (series often up to 46.1 µM), hits mostly cytotoxic | actives 1.4% (n = 400,000); also: nearly all actives have a fitted effect of over 60% in size
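KB-3-1 cells, DMEM (no phenol red) + 10% FBS; compound by pin transfer, 72 h, 37 °C. Readout: CellTiter-Glo luminescence after 10 min. Data normalized, curve-fitted.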
KB-V1 MDR tox: kills drug-selected multidrug resistant KB-V1 cells. KB-V1 MDR cells viability, CellTiter-Glo, 72 h. Potency, µM (series often up to 46.1 µM), actives largely listed as cytotoxic. actives 3.4% (n = 400,000). AID 1347076; also: nearly all actives have a fitted effect of over 60% in size
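Cytotoxicity toward P-gp-expressing KB-V1 cells was determined as loss of CellTiter-Glo luminescence after 72 h at 37 degrees C. Compounds were tested in quantitative HTS format across a concentration range, with curves fitted to normalized data.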
PTAP TSG101 blk: blocks PTAP/TSG101 interaction to inhibit HIV-1 budding | 340,000 tested, under 10 active | Fluorescence polarization, FITC-PTAP peptide / Tsg101 binding | Q99816 | Potency, µM (highest dose often 115 µM), most hits filed as inhibitors | AID 493005; active = well fitted inhibition curve with a large enough effect in the main read-out, with a control signal flat, not every such curve was filed as active; inconclusive = small, poorly fitted or top-dose-only effect, or effect the other way, or a change in a side signal; inactive = no such curve, though single readings can be large or run the other way
Target sequence (Q99816 whole entry, looked up): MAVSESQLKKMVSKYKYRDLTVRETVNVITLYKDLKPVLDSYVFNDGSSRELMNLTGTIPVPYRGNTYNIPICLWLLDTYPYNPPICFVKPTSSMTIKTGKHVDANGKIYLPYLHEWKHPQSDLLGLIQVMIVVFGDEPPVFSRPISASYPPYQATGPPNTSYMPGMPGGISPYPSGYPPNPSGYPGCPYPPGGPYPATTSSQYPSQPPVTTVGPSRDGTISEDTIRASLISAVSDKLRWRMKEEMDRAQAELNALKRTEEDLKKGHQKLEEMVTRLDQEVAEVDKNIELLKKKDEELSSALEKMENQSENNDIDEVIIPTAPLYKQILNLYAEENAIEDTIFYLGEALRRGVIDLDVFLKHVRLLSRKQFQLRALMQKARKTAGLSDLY
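Steps: Tsg101 binding domain dispensed (10 uM final), compounds pinned in DMSO, FITC-labeled PTAP-motif peptide added (50 nM final); after 20 min binding at room temperature, polarization measured.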
SW480 rerep: DNA re-replication induction in SW480 cells. Potency, µM (highest dose often 46.1 µM), hits mostly activators. SW480 DNA re-replication, Hoechst DNA content imaging, 48 h. actives 1.8% (n = 340,000). AID 624297; also: nearly all actives have a fitted effect of over 55% in size
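Image-based read-out: total Hoechst fluorescence of nuclei (405 nm excitation, 500-530 nm emission), with hits raising the fraction of high-intensity nuclei. SW480 colon cells incubated 48 hr with compounds at 37 C.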
MCF10A rereplic: induces DNA re-replication in MCF 10a normal breast cells; actives 2.9% (n = 350,000); Potency, µM (top dose mostly 46.1 µM), actives largely listed as activators; MCF 10A DNA re-replication, Hoechst nuclear intensity, 48 h; AID 624296; also: nearly all actives have a fitted effect of over 50% in size
Hits are given with their value; – = inactive; ? = inconclusive; · = not tested or not shown; [ ] = remark or other dose. Unless noted, calls follow the shape of the dose curve; as a rule, active = well fitted curve in the direction sought with a large enough effect; inconclusive = small, poorly fitted or top-dose-only effect, or another doubt; inactive = no such curve, though single readings can be large; an effect the other way counts as inactive or inconclusive.

SMILES	PINK1 expr mod	KB-3-1 tox	KB-V1 MDR tox	PTAP TSG101 blk	SW480 rerep	MCF10A rereplic
COC(=O)c1cnn(-c2nc(OC)cc(OC)n2)c1C	–	–	16µM	–	–	–
CC(C)C/C=C1\CCc2c([nH]c3ccccc23)C1=O	–	–	–	–	–	–
CCOc1cc2[nH]c(=O)n(CCCCC(=O)N3CCN(c4ccc(OC)cc4)CC3)c(=O)c2cc1OCC	–	–	–	·	·	·
COc1cc(-c2cnc3c(NC=O)cc(-c4cccnc4)cn23)cc(OC)c1OC	–	10µM	13µM	·	·	·
C#CCNC(=O)C1=C[C@@H](C)C[C@@H](OCc2ccc(CO)cc2)O1	–	–	–	·	–	–
COC(=O)c1c(C)oc2ccc(N(C(=O)c3ccncc3)S(=O)(=O)c3ccc(C)cc3C)cc12	–	?	?	–	–	15µM
O=C(/C=C\Nc1ccc2c(c1)OCO2)c1ccc2c(c1)OCO2	–	–	–	–	–	21µM
c1csc(-c2noc(COc3ccc4c(c3)CCCC4)n2)c1	–	–	–	–	–	14.6µM
Cc1cccc(OCCNC(=O)c2ccc(Cl)c(S(=O)(=O)NCc3cccnc3)c2)c1	–	1.5µM	?	–	?	5.8µM
CCCCn1cc(S(=O)(=O)c2ccc(CC)cc2)c(=O)c2cc(F)c(N3CCCC(C)C3)cc21 (stereo not drawn)	–	–	–	·	·	·
CCOCCCn1c(SCC(=O)NCc2ccc3c(c2)OCO3)nc2ccccc2c1=O	–	–	15µM	–	–	–
O=C1c2ccccc2C(=O)c2c1ncn2-c1ccccc1	–	?	20.6µM	–	16.4µM	?
Cc1ccc(N2CCN(C(=O)c3[nH]c(C(F)(F)F)nc3-c3ccccc3)CC2)cc1	–	–	–	·	·	·
CCSc1ccccc1C(=O)Nc1nc2ccccc2c(=O)[nH]1	–	–	18µM	–	?	–
COc1ccc(Cl)cc1NC(=S)NCCSc1ccc(C)cc1	?	–	–	–	–	23µM
CN(C)C(=O)CCc1ccc2c3c([nH]c2c1)[C@]1(CCC2CCCC2)[C@@H](C(=O)N2CCOCC2)C[C@H](CC(=O)NCC24CC5CC(CC(C5)C2)C4)C(=O)N1CC3	–	–	–	–	–	–
Cn1c(SCc2cccnc2)nc2c(c1=O)SCC2	–	–	?	–	–	–
CCCCCOc1ccc(/C=C/C(=O)Nc2sc3c(c2C(=O)OCC)CCC3)cc1OC	–	–	–	·	·	·
Nc1c(C(=O)c2ccccc2)sc2c1c(=O)[nH]c(=O)n2-c1ccccc1	–	–	15µM	–	–	–
COc1ccc(CN2CC(=O)N(c3ccc(C)cc3)C2=S)cc1OC	–	–	–	–	–	–
CC(C)COc1ccc(C(=O)N2CCCCC2CCN2CCOCC2)cc1 (stereo not drawn)	–	·	·	·	·	·
Cc1occc1C(=O)N/N=C/C1=C(N2CCOCC2)C(=C\c2ccc(Cl)cc2)/CC1	?	–	–	–	?	18µM
CCC1=NN(C(=O)C(=O)Nc2ccccc2OC)C(O)(C(F)(F)F)C1 (stereo not drawn)	–	–	–	–	–	?
COc1ccc(S(=O)(=O)Nc2cccc3cccnc23)c([N+](=O)[O-])c1	–	·	·	·	·	·
O=S(=O)(NCC(c1ccco1)N1CCc2ccccc2C1)c1ccc(Br)cc1 (stereo not drawn)	?	–	–	–	–	4.1µM
SMILES	PINK1 expr mod	KB-3-1 tox	KB-V1 MDR tox	PTAP TSG101 blk	SW480 rerep	MCF10A rereplic
COc1cc(C(=O)N/N=C(\Cc2ncc[nH]2)c2ccccc2)cc(OC)c1OC	–	?	?	–	?	18.4µM
O=C1CCc2cc(S(=O)(=O)Nc3ccc(Cl)c(Cl)c3)c(F)cc2N1	·	–	?	·	·	·
O=C(Nc1ccc2oc(=O)ccc2c1)c1ccc(-c2cccc([N+](=O)[O-])c2)o1	–	25.9µM	–	–	20.6µM	?
COc1ccc(C(=S)Nc2ccc(C)cc2)cc1	–	–	–	–	–	–
Cc1cc(-c2ccnc(-n3ncc(C(=O)NCC4COCCO4)c3C3CC3)n2)c(C)s1 (stereo not drawn)	–	·	·	·	·	·
COCc1c(C(=O)NC2CCCC2)cnn1-c1nccc(-c2ccco2)n1	–	·	·	·	·	·
Cc1nn(-c2ccc(F)cc2)c(-n2cccc2)c1C(=O)N1CCN(c2ccc(F)cc2)CC1	–	?	16µM	·	·	·
O=c1c2oc3ccccc3c2n(Cc2ccccc2Cl)c(=O)n1Cc1ccco1	–	–	–	·	·	·
COc1ccccc1CNC(=O)CCCCn1c(=O)c2ccccc2n(CC(=O)Nc2c(C)cc(C)cc2C)c1=O	–	–	?	·	·	·
CC1(c2nnc(-c3ccncc3)o2)CC(c2ccc(Cl)cc2)=NO1 (stereo not drawn)	–	–	–	–	–	9.2µM
COc1cccc(/C=C2\SC(=O)NC2=O)c1OCc1ccc(C(=O)O)cc1	–	–	–	–	–	–
Cc1ccc(Cl)cc1N1CCN(S(=O)(=O)c2ccc3c(c2)NC(=O)C(C)C(=O)N3)CC1 (stereo not drawn)	–	–	–	–	–	18.4µM
CCn1cc(C(=O)NCc2ccco2)c(=O)c2cc(S(=O)(=O)N3CC(C)CC(C)C3)ccc21 (stereo not drawn)	–	5.8µM	?	–	–	–
CCN(CC)c1ccc(/C=C2/SC(=O)N(C(C)C)C2=O)o1	–	?	–	?	5.2µM	?
Cc1cc(Oc2ccc(Br)cc2)nc(SCC(=O)c2ccccc2)n1	–	–	?	–	–	?
CCN(c1cccc(C)c1)S(=O)(=O)c1ccc2c(c1)CCCN2C(C)=O	–	–	?	?	–	?
COc1cc(C(=O)NC2CC(=O)N(c3cccc(F)c3)C2)cc(OC)c1OC (stereo not drawn)	–	·	·	·	·	·
CCOc1ccc(NC(=O)c2ccc3c(c2)nnn3C2CCCC2)cc1	–	–	–	·	·	·
CC[C@]12c3[nH]c4cc(CCC(=O)N(C)C)ccc4c3CCN1C(=O)[C@@H](CC(=O)NCc1ccc(OC)c(OC)c1)C[C@@H]2C(=O)N1CCN(C(=O)c2ccco2)CC1	–	–	–	–	–	–
CC(=O)c1ccc(NC(=O)CSc2nccn2Cc2ccc3c(c2)OCO3)cc1	–	·	·	·	·	·
Cc1ccc(-c2nc(N)sc2-c2ccc(C)cc2)cc1	–	?	?	–	–	23.1µM
O=[N+]([O-])c1cc(S(=O)(=O)N2CCCCCC2)ccc1Cl	–	–	–	–	–	16.4µM
